Source: PubChem BioAssay (NCATS)
Records with an inconclusive call do not appear. Activity calls are given as the source filed them. Unless noted, calls follow the shape of the full dose curve.

How the values were obtained:
[1] = qHTS for Inhibitors of the Functional Ribonucleoprotein Complex (vRNP) of Lassa (LASV) Arenavirus: LASV Primary Screen - GLuc reporter signal (AID 1347082; calls by dose curve; tested in HEK293 reporter line; also: nearly all actives have a fitted effect of over 60% in size)
[2] = qHTS for Inhibitors of the Functional Ribonucleoprotein Complex (vRNP) of Lassa (LASV) Arenavirus: Viability assay - alamar blue signal for LASV Primary Screen (AID 1347083; calls by dose curve; tested in HEK293 reporter line; also: nearly all actives have a fitted effect of over 80% in size)
[3] = qHTS for Inhibitors of the Functional Ribonucleoprotein Complex (vRNP) of Lymphocytic Choriomeningitis Arenaviruses (LCMV): Viability assay - alamar blue signal for LCMV Primary Screen (AID 1347085; calls by dose curve; tested in HEK293 reporter line; also: nearly all actives have a fitted effect of over 80% in size)
[4] = target: Nucleoprotein (Lymphocytic choriomeningitis virus (strain Armstrong)) (UniProt P09992); test: qHTS for Inhibitors of the Functional Ribonucleoprotein Complex (vRNP) of Lymphocytic Choriomeningitis Arenaviruses (LCMV): LCMV Primary Screen - GLuc reporter signal (AID 1347086); also: nearly all actives have a fitted effect of over 70% in size
Chain of Nucleoprotein (Lymphocytic choriomeningitis virus (strain Armstrong)) (P09992 whole entry, looked up): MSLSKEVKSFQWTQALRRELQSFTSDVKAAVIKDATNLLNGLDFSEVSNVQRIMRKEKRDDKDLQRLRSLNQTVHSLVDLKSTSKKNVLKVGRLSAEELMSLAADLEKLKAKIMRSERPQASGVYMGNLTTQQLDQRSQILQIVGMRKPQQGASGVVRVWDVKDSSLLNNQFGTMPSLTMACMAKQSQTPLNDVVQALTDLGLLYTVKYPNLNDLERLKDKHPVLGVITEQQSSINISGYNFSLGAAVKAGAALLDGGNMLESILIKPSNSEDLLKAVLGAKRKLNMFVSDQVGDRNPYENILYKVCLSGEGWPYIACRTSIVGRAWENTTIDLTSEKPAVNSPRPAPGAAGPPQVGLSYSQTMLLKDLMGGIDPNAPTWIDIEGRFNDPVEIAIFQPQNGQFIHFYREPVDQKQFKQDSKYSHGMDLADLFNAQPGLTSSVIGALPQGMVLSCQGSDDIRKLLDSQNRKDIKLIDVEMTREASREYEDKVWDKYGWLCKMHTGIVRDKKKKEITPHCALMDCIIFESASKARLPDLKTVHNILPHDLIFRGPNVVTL

Measured: Potency
Also: series mostly up to about 57 µM.

CCCCc1ncc(/C=C(\Cc2cccs2)C(=O)O)n1Cc1ccc(C(=O)O)cc1
inactive: all assays above

COc1ccc(OC)c(C(O)CNC(=O)CN)c1 (stereo not drawn)
inactive: all assays above

CC(C)(C)NC(=O)[C@@H]1CN(Cc2cccnc2)CCN1C[C@@H](O)C[C@@H](Cc1ccccc1)C(=O)N[C@H]1c2ccccc2C[C@H]1O
inactive: all assays above

OCCOCCN1CCN(C(c2ccccc2)c2ccc(Cl)cc2)CC1 (stereo not drawn)
inactive: all assays above

CC1(C)S[C@@H]2[C@H](NC(=O)C(C(=O)O)c3ccccc3)C(=O)N2[C@H]1C(=O)O (stereo partly drawn)
inactive: all assays above

CCCNC(=O)NS(=O)(=O)c1ccc(Cl)cc1
inactive: all assays above

CN1CCN(C(c2ccccc2)c2ccccc2)CC1
inactive: all assays above

Cc1cccc(C)c1OCC(C)N (stereo not drawn)
inactive: all assays above

CN1C(=O)CC(C)(c2ccccc2)C1=O (stereo not drawn)
inactive: all assays above

Cc1onc(-c2ccccc2Cl)c1C(=O)N[C@@H]1C(=O)N2[C@@H]1SC(C)(C)[C@@H]2C(=O)O
inactive: all assays above

CC(C)Oc1ccc2c(=O)c(-c3ccccc3)coc2c1
inactive: all assays above

CCCCS(=O)(=O)N[C@@H](Cc1ccc(OCCCCC2CCNCC2)cc1)C(=O)O
inactive: all assays above

COc1cc2c(N3CCN(C(=O)Nc4ccc(OC(C)C)cc4)CC3)ncnc2cc1OCCCN1CCCCC1
inactive: all assays above

CC(CN1c2ccccc2Sc2ccccc21)N(C)C (stereo not drawn)
inactive: all assays above

O=c1c(O)c(-c2ccc(O)c(O)c2)oc2cc(O)cc(O)c12
inactive: all assays above

CCN(CCO)CCCC(C)Nc1ccnc2cc(Cl)ccc12 (stereo not drawn)
inactive: all assays above

CC/C(=C(\c1ccccc1)c1ccc(OCCN(C)C)cc1)c1ccccc1
inactive: all assays above

Cc1[nH]cnc1CN1CCc2c(c3ccccc3n2C)C1=O
inactive: all assays above

CN1CCC[C@@H]1Cc1c[nH]c2ccc(CCS(=O)(=O)c3ccccc3)cc12
inactive: all assays above

C[n+]1ccccc1/C=N/O
inactive: all assays above

COc1ccccc1Oc1c(NS(=O)(=O)c2ccc(C(C)(C)C)cc2)nc(-c2ncccn2)nc1OCCO
inactive: all assays above

CN1CCN(CCCN2c3ccccc3Sc3ccc(C(F)(F)F)cc32)CC1
inactive: all assays above

C[C@]12CC[C@@H]3c4ccc(O)cc4C[C@@H](CCCCCCCCCS(=O)CCCC(F)(F)C(F)(F)F)[C@H]3[C@@H]1CC[C@@H]2O (stereo partly drawn)
inactive: all assays above

COC(c1ccccc1)(c1ccccc1)[C@H](Oc1nc(C)cc(C)n1)C(=O)O
inactive: all assays above

Cc1cc(C)cc(OCC2CNC(=O)O2)c1 (stereo not drawn)
inactive: all assays above

Cc1ccc(S(=O)(=O)NC(=O)NN2CCCCCC2)cc1
inactive: all assays above

CN1C(CCl)Nc2cc(Cl)c(S(N)(=O)=O)cc2S1(=O)=O (stereo not drawn)
inactive: all assays above

O[C@@H](c1cc(C(F)(F)F)nc2c(C(F)(F)F)cccc12)[C@H]1CCCCN1
inactive: all assays above

COc1ccc(Cl)cc1C(=O)NCCc1ccc(S(=O)(=O)NC(=O)NC2CCCCC2)cc1
inactive: all assays above

NNc1nncc2ccccc12
inactive: all assays above

Cc1onc(-c2c(Cl)cccc2Cl)c1C(=O)N[C@@H]1C(=O)N2[C@@H]1SC(C)(C)[C@@H]2C(=O)O
inactive: all assays above

Cn1cc[nH]c1=S
inactive: all assays above

C[C@@H](O)[C@H]1C(=O)N2C(C(=O)O)=C(S[C@@H]3CN[C@H](CNS(N)(=O)=O)C3)[C@H](C)[C@H]12
inactive: all assays above

NCCCC(O)(P(=O)(O)O)P(=O)(O)O
inactive: all assays above

CC(C)[N+](C)(CCOC(=O)C1c2ccccc2Oc2ccccc21)C(C)C
inactive: all assays above

CC1(C)S[C@@H]2[C@H](NC(=O)Cc3ccccc3)C(=O)N2[C@H]1C(=O)O (tested in a mixture with another compound)
inactive: all assays above

CC(C)NC[C@@H](O)COc1ccc(CC(N)=O)cc1
inactive: all assays above

Cc1ccc(C(=O)c2cc(O)c(O)c([N+](=O)[O-])c2)cc1
inactive: all assays above

OCCN1CCN(CCCN2c3ccccc3Sc3ccc(Cl)cc32)CC1
inactive: all assays above

NCCC(O)(P(=O)(O)O)P(=O)(O)O
inactive: all assays above

CCOc1ccccc1OCCN[C@H](C)Cc1ccc(OC)c(S(N)(=O)=O)c1
inactive: all assays above

COc1cc2nc(N(C)CCCNC(=O)C3CCCO3)nc(N)c2cc1OC (stereo not drawn)
inactive: all assays above

CCCCOCCOCCOCc1cc2c(cc1CCC)OCO2
inactive: all assays above

CC(COc1ccccc1)N(CCCl)Cc1ccccc1 (stereo not drawn)
inactive: all assays above

C[C@H]1c2cccc(O)c2C(O)=C2C(=O)[C@]3(O)C(O)=C(C(N)=O)C(=O)[C@@H](N(C)C)[C@@H]3[C@@H](O)[C@@H]21
inactive: all assays above

OCCN1CCN(CCCN2c3ccccc3Sc3ccc(C(F)(F)F)cc32)CC1
inactive: all assays above

COc1cc2c(cc1OC)C(=O)C(CC1CCN(Cc3ccccc3)CC1)C2 (stereo not drawn)
inactive: all assays above

CN(C)/N=N/c1nc[nH]c1C(N)=O
inactive: all assays above

CC[N+](C)(C)c1cccc(O)c1
inactive: all assays above

CCOC(=O)[C@H](CCc1ccccc1)N[C@@H](C)C(=O)N1[C@H](C(=O)O)C[C@@H]2CCC[C@@H]21
inactive: all assays above

CS(=O)(=O)OCCCCOS(C)(=O)=O
inactive: all assays above

O=C(O)CCNC(=O)c1ccc(N=Nc2ccc(O)c(C(=O)O)c2)cc1
inactive: all assays above

COC(=O)N[C@H](C(=O)N[C@@H](Cc1ccccc1)[C@@H](O)CN(Cc1ccc(-c2ccccn2)cc1)NC(=O)[C@@H](NC(=O)OC)C(C)(C)C)C(C)(C)C
inactive: all assays above

CN(C)CC/C=C1\c2ccccc2COc2ccccc21
inactive: all assays above

Cc1ccccc1C(OCCN(C)C)c1ccccc1 (stereo not drawn)
inactive: all assays above

CCOC(=O)C1=C(C)NC(C)=C(C(=O)OC)C1c1cccc(Cl)c1Cl (stereo not drawn)
inactive: all assays above

CCN(C)C(=O)Oc1cccc([C@H](C)N(C)C)c1
inactive: all assays above
